# This is part of a sample that, as a whole, favours compounds with a hit. Of some 83,000 tested, about 20% had one in any assay.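 Results are percent growth after 48 hours of single-concentration exposure. 100 means growth as in untreated cells, lower positive values show inhibition; negative values down to -100 show cell death.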 Values without a mark were called inactive. Calls of active or inactive are those of the source. The calls were made as follows: active = growth percent below 10; inactive = the rest.
# Legend:
# Test in all cases: NCI-60 one-dose screen, 48 h (100 = growth as untreated, 0 = no growth, -100 = all killed)
# Conditions in all cases: 10 µM unless noted
# NCI-H23 lung = system: NCI-H23 lung
# NCI-H226 lung = system: NCI-H226 lung
# NCI-H322M lung = system: NCI-H322M lung
# HOP-62 NSCLC = system: HOP-62 NSCLC
# NCI-H460 lung = system: NCI-H460 lung
# HOP-92 NSCLC = system: HOP-92 NSCLC
# NCI-H522 lung = system: NCI-H522 lung
# A549/ATCC NSCLC = system: A549/ATCC NSCLC
# 786-0 renal = system: 786-0 renal
# COLO 205 colon = system: COLO 205 colon
SMILES,growth (NCI-H23 lung),growth (NCI-H226 lung),growth (NCI-H322M lung),growth (HOP-62 NSCLC),growth (NCI-H460 lung),growth (HOP-92 NSCLC),growth (NCI-H522 lung),growth (A549/ATCC NSCLC),growth (786-0 renal),growth (COLO 205 colon)
O=C1c2ccccc2Cc2cccc(Cl)c21,95.5%,94.6%,85.4%,98.8%,117%,110%,85.8%,91.7%,89.1%,–
CC1C(c2ccccc2)OCCN1C(=S)Nc1ccc(S(=O)(=O)N2CCCCC2)cc1 (configuration not stated),98.6%,91.6%,108%,109%,104%,78.2%,-34.1% (active),102%,109%,108%
N=C1C=C(N)C(=O)c2ccccc21,-82.3% (active),-63% (active),-88.4% (active),-94.3% (active),-67.8% (active),-38.8% (active),-67% (active),-71.7% (active),-99.6% (active),-93.7% (active)
O=[N+]([O-])c1ccc(C2N(Cc3ccc(Cl)cc3)CCN2Cc2ccc(Cl)cc2)cc1,97.5%,95.1%,75.5%,94.5%,101%,-1.91% (active),75.8%,96%,81.7%,–
CCCCCCCCc1cc(Cl)c(O)c(Cl)c1,103%,104%,121%,105%,109%,99.5%,97.6%,98.5%,108%,108%
c1ccc(-c2cc3cc4ccccc4cn3c2)cc1,89.3%,73.1%,99.6%,78.7%,88.3%,76.5%,79.4%,89.9%,102%,95.1%
CCC1C[N+]2=C(c3cc(OC)c(OC)cc3CC2)c2c1cc1n2CCc2cc(OC)c(OC)cc2-1 (configuration not stated),43%,65.7%,98.6%,55.9%,21.5%,-2.62% (active),17%,56.9%,66.3%,-35.4% (active)
O=C1/C(=C/c2ccccn2)CCc2ccccc21,105%,98.2%,113%,113%,102%,91.5%,89.9%,99.3%,101%,–
O/N=C1\c2ccccc2-c2ccc(F)cc21,99.4%,82.5%,92.5%,95.9%,98.9%,94.7%,100%,100%,104%,73.7%
CCOc1ccc(C(CN2CCOCC2)C(C)=O)cc1OC (configuration not stated),98.9%,98.9%,117%,104%,108%,102%,-51.6% (active),101%,63.7%,58%
O=C(/C=C/c1ccccc1)c1ccccc1O,82.3%,91.6%,90.2%,103%,93.2%,74.4%,69.6%,83.9%,79.7%,105%
CCCCCCCCCCCCCCCCCC1=NCCCN1CCO,106%,103%,101%,90.7%,105%,95.5%,103%,94.7%,104%,108%
COC(=O)Nc1nc2ccc(C3(c4ccc(F)cc4)OCCO3)cc2[nH]1,47.4%,63.9%,51.7%,35.8%,10.4%,41.1%,-37.2% (active),21.7%,51%,0.171% (active)
Cc1cc(C(=O)c2ccc(Cl)cc2)ccc1O,102%,90.1%,103%,85.7%,106%,104%,72.5%,91.8%,79.7%,122%
CCOc1ccc(C(C[N+](=O)[O-])Sc2ccccc2N)cc1 (configuration not stated),10.2%,78.6%,88.2%,92.1%,58.9%,82.7%,85.3%,62.9%,-63.2% (active),10.1%
CC(=O)c1ccc2c(c1)CCc1ccccc1-2,107%,94.7%,116%,88.5%,107%,95.3%,110%,91%,83.7%,110%
O=Nc1ccc2ccccc2c1O,56.6%,102%,103%,95.2%,97.5%,90.1%,74.7%,87.1%,98%,75.1%
CCCCCCCCCCCC[n+]1ccc(CCCCCCCCC)cc1,-80.8% (active),-65.2% (active),56.1%,-84.8% (active),-63.6% (active),-55.5% (active),-33.1% (active),-44.8% (active),-85.1% (active),-76.5% (active)
O=C(Nc1ccc(Cl)c(Cl)c1)OCc1ccco1,58.5%,63.9%,56.6%,49.3%,26.4%,58.9%,5.5% (active),34.9%,57.5%,64.8%
[Cl-].[Rh+3].c1ccc(-c2ccnc3c2ccc2c(-c4ccccc4)ccnc23)cc1.c1ccc(-c2ccnc3c2ccc2c(-c4ccccc4)ccnc23)cc1.c1ccc(-c2ccnc3c2ccc2c(-c4ccccc4)ccnc23)cc1,86.6%,107%,105%,92%,92.4%,80.9%,42.1%,-0.367% (active),84.8%,64.6%
CC(O)C(O)C(O)C(O)C(O)C(=O)NNc1ccccc1 (configuration not stated),96.1%,94.3%,76.1%,72.4%,100%,95.2%,66.8%,90.9%,103%,94.2%
COc1cc(/C=C2\SC(=S)N(/C=C/c3nc4ccccc4[nH]c3=O)C2=O)cc(OC)c1OC,69.7%,76.6%,89.1%,65.8%,92.1%,53.3%,60.3%,67.5%,76.6%,101%
COC(=O)c1ccc(=O)c2nc3/c(=C/O)c(O)cc(=O)c3[nH]c12,15.1%,34.9%,29.1%,-9.51% (active),19.9%,-1.12% (active),6.78% (active),27.7%,11.8%,51%
CCCCC(C=O)(C=C=C(C)C)CC (configuration not stated),112%,103%,101%,120%,105%,86.4%,95.5%,94.3%,99.1%,110%
CCSc1nc2ccccc2o1,107%,106%,120%,99.4%,103%,81.8%,94.3%,96.1%,106%,113%
COc1ccc2c(c1OC)OCC(CN(C)C)C2=O (configuration not stated),104%,97.6%,111%,100%,122%,52.1%,-81% (active),98.9%,92.7%,-75.2% (active)
Cc1cc(C(=C2C=CC(=Nc3ccccc3)C=C2)c2ccc(Nc3ccccc3)cc2)ccc1N,-32.2% (active),-84.4% (active),-34.4% (active),-85.2% (active),-83.9% (active),-92.9% (active),-81.3% (active),-91.9% (active),-84.1% (active),-65.1% (active)
CCC(C)(O)Cc1ccc(Cl)cc1 (configuration not stated),109%,97.5%,100%,97.1%,104%,102%,99.5%,104%,100%,108%
